Bioassay records deposited in PubChem by National Center for Advancing Translational Sciences (NCATS).
TbPYK inhibitor: inhibitors of Trypanosoma brucei pyruvate kinase | hit rate 0.12% among 410,000 | TbPYK enzyme, Kinase-Glo Plus ATP luminescence, 45 min | Potency, µM (titrated, usually from 76.8 µM), for inactives: top-dose activity, negative = inhibition, actives largely listed as inhibitors | Q57TT1; also: potency is read from the fitted curve at half-maximal effect; % is scaled to controls: 0 for no effect and ±100 for the full control effect; nearly all actives have a fitted effect of over 50% in size
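Luminescence from Kinase-Glo Plus, added after a 45-minute room-temperature reaction, served as the end-point read-out. The enzyme and substrate were preincubated with compound before ADP (130 uM final) initiated turnover. Concentration-effect curves came from normalized qHTS data.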
Cycloheximide cs: counter-screen hit for Shiga toxin inhibitors, cycloheximide; cell reporter, cycloheximide protein synthesis inhibition counterscreen; max response, %; hit rate 12% among 300,000; in the data active = max response mostly above about 13%, no sharp cut-off; inactive = mostly below about 14%; also: read at 38.3 µM for the half of the compounds with a filed dose; 0% is about no effect
LmPK inh: blocks Leishmania mexicana pyruvate kinase activity; Q27686; purified LmPK, Kinase-Glo ATP luminescence, 1 h; Potency, µM (titrated, usually from 57.5 µM), inactives show top-dose activity change, negative = inhibition, actives largely listed as inhibitors; hit rate 0.37% among 290,000; AID 1721; also: potency is read from the fitted curve at half-maximal effect; % is scaled to controls: 0 for no effect and ±100 for the full control effect
Target sequence (Q27686 whole entry, looked up): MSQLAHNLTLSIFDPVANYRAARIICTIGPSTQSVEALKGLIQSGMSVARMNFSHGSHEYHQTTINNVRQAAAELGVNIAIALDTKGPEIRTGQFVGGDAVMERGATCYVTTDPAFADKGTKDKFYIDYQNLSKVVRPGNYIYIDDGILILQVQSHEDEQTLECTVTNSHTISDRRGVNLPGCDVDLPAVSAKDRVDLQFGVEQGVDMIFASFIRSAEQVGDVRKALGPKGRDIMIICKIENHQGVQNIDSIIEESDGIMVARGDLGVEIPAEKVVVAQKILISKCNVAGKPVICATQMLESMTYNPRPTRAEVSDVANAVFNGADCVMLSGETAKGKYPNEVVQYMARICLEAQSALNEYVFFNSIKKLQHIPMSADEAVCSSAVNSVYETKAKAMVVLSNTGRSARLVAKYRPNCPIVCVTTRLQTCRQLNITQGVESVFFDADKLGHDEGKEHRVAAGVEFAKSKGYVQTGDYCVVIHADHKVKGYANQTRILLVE
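Screened at intermediate enzyme activity to detect both inhibitors and activators: LmPK at 0.1 nM, with a 0.5 nM enzyme column as activation reference. PEP 0.5 mM, ADP 0.1 mM; ATP detected by luminescence after 1 h.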
Shiga inhibitor: Shiga toxin inhibition; Vero cells, Shiga toxin protein synthesis inhibition reporter; inhibition, % at 38.7 µM; hit rate 9.2% among 290,000; AID 2315; in the data active = inhibition mostly above about 28%, no sharp cut-off; inactive = mostly below about 43%; also: 0% is about no effect
RE007 growth inh: less growth of the S. pombe RE007 Vpr strain; S. pombe RE007 Vpr strain, BacTiter-Glo ATP luminescence, 24 h; AID 651644; hit rate 0.21% among 360,000; Potency, µM (doses to about 92.2 µM), without a hit: top-dose activity change, negative = less growth, usual class: inhibitors; active = well fitted falling curve with a large enough effect; inconclusive = small, poorly fitted or top-dose-only effect; inactive = no such curve, though single readings can be large or run the other way; also: potency is read from the fitted curve at half-maximal effect; % is scaled to controls: 0 for no effect and ±100 for the full control effect; nearly all actives have a fitted effect of over 50% in size
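Fission yeast RE007 carrying one integrated HIV-1 vpr copy, seeded at OD 0.01 in PMG+AL medium with 23 nL pinned compound. Grown 24 h at 30 degrees; viability read by BacTiter-Glo luminescence after 5 min.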
Giardia FBPA inh-1: Giardia lamblia aldolase inhibition | purified Giardia FBPA | hit rate 0.71% among 290,000 | AID 2451 | A8B2U2 | Potency, µM (highest dose often 59.6 µM), for inactives: top-dose activity, negative = inhibition, usual class: inhibitors; also: potency is read from the fitted curve at half-maximal effect; % is scaled to controls: 0 for no effect and ±100 for the full control effect; nearly all actives have a fitted effect of over 55% in size
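40 nM FBPA preincubated 10 min at RT with compound (up to 57.5 uM final), then substrate plus GAPDH/TPI/NAD/arsenate coupling and diaphorase/resazurin added. Fluorescence read after 20 min at RT, 525/598 nm.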
Giardia growth: blocks growth of Giardia lamblia trophozoites; shares compounds with Giardia FBPA inh-1; Giardia lamblia trophozoite growth inhibition; hit rate 5% among 1,500; AID 2785; Potency, µM (highest dose often 57.5 µM), for the others: at the top dose activity change, negative = inhibition, most hits filed as inhibitors;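 also: potency is read from the fitted curve at half-maximal effect; trophozoites exposed to compound for 48 h at 37 °C; % is scaled to controls: 0 for no effect and ±100 for the full control effect; nearly all actives have a fitted effect of over 70% in size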
Mammalian tox: mammalian cytotoxicity of Giardia aldolase inhibitor hits | shares compounds with Giardia FBPA inh-1 | Potency, µM (top dose mostly 57.5 µM), for inactives: at the highest dose viability change, negative = toxicity, usual class: inhibitors | mammalian cell viability counter-screen, qHTS | hit rate 4% among 1,500;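 also: Chinese hamster ovary cells used as mammalian cytotoxicity surrogate; viability measured as cellular ATP by luminescence; potency is read from the fitted curve at half-maximal effect; compound exposure lasted 48 h before reading; % is scaled to controls: 0 for no effect and ±100 for the full control effect; nearly all actives have a fitted effect of over 60% in size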
Giardia FBPA inh-2: confirmation of Giardia fructose-bisphosphate aldolase inhibitors; shares compounds with Giardia FBPA inh-1; purified Giardia aldolase enzyme activity, qHTS; Potency, µM (doses to about 57.5 µM), without a hit: top-dose activity change, negative = inhibition, usual class: inhibitors; hit rate 5% among 1,500; AID 2787; also: potency is read from the fitted curve at half-maximal effect; % is scaled to controls: 0 for no effect and ±100 for the full control effect; nearly all actives have a fitted effect of over 45% in size
Rabbit FBPA inh: rabbit FBP aldolase inhibition by Giardia aldolase hits; shares compounds with Giardia FBPA inh-1; Rabbit muscle FBPA enzyme inhibition, selectivity counter-screen; Potency, µM (top dose mostly 57.5 µM), for the others: at the highest dose activity, negative = inhibition, hits mostly inhibitors; hit rate 4% among 1,500; AID 2794; also: potency is read from the fitted curve at half-maximal effect; % is scaled to controls: 0 for no effect and ±100 for the full control effect; nearly all actives have a fitted effect of over 60% in size
Target sequence (P00883 whole entry, looked up): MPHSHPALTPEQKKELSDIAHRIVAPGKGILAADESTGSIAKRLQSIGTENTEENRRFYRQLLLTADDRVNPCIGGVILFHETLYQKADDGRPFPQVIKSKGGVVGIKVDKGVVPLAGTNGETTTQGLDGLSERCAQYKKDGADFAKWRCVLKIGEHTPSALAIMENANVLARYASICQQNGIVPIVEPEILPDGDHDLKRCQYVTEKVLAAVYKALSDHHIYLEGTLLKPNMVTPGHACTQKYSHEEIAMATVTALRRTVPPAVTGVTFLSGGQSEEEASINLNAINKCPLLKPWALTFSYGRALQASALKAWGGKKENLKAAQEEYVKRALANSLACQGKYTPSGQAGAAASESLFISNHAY
GAPDH counter: counter-screen for Giardia aldolase inhibitors: GAPDH coupling enzyme. shares compounds with Giardia FBPA inh-1. GAPDH coupling enzyme counterscreen, biochemical, qHTS. Potency, µM (series often up to 57.5 µM), inactives show top-dose activity change, negative = inhibition, hits mostly inhibitors. hit rate 6% among 1,500. AID 2795; also: potency is read from the fitted curve at half-maximal effect; % is scaled to controls: 0 for no effect and ±100 for the full control effect; nearly all actives have a fitted effect of over 55% in size
* hit, by the source's call; ? = inconclusive; . = not tested or not shown; [ ] = remark or other dose. The full list was thinned out, with hits kept by preference. Unless noted, calls follow the shape of the dose curve; as a rule, active = well fitted curve in the direction sought with a large enough effect; inconclusive = small, poorly fitted or top-dose-only effect, or another doubt; inactive = no such curve, though single readings can be large; an effect the other way counts as inactive or inconclusive.

SMILES	TbPYK inhibitor	Cycloheximide cs	LmPK inh	Shiga inhibitor	RE007 growth inh	Giardia FBPA inh-1	Giardia growth	Mammalian tox	Giardia FBPA inh-2	Rabbit FBPA inh	GAPDH counter
Cc1ccc(NC(=O)c2cc(S(=O)(=O)N3CCOCC3)c(Cl)cc2Cl)cc1	-10%	.	.	.	.	.	.	.	.	.	.
COc1ccc(-c2nnc(NC(=O)c3ccccc3C)o2)cc1	2%	-1	4%	14	-13%	16µM*	?	-15%	-1%	-6%	-10%
O=C(Nc1ccc(Nc2ccccc2)cc1)c1c(Cl)cccc1Cl	-11%	.	.	.	-8%	.	.	.	.	.	.
Cc1cc(=O)n(C)c(=O)n1CCCCCCOc1cccc([N+](=O)[O-])c1	2%	5	0%	-8	2%	-2%	.	.	.	.	.
CCCS(=O)(=O)N1CCN(Cc2ccncc2)CC1	5%	1	-1%	-4	2%	-25%	.	.	.	.	.
O=C(O)c1cc2nccc(-c3ccc(F)cc3)n2n1	-3%	3	-2%	-4	-19%	18µM*	23%	-2%	13%	11%	6%
CCCn1nnc(NC(=S)NC(=O)/C=C/c2ccco2)n1	-25%	2	17%	25	-2%	16µM*	7%	6%	-3%	2%	12%
O=CN1CCN(C(=S)NC(=O)c2ccc(Cl)cc2)CC1	-4%	2	-5%	14	2%	10µM*	-5%[38.3 µM]	10%	2%	5%	-7%
N#C/C(=C(\O)c1cc(Cl)sc1Cl)c1nc2ccccc2[nH]1	-7%	-6	3%	-4	-5%	25µM*	11%	1%	-19%	3%	?
Cn1cc(-c2nc3cnc(Oc4ccccc4)nc3n(C)c2=O)c2ccccc21	.	.	.	.	.	0%	.	.	.	.	.
CN1CCN(C(=S)NC(=O)c2ccc(-c3ccccc3)cc2)CC1	-24%	-2	-1%	19	1%	18µM*	-11%[10.4 µM]	2%	6%	12%	-5%
COc1ccc2c(c1)-c1nc(/N=C/c3cccc(OC)c3O)sc1CC2	-5%	12	?	34	?	1.4µM*	-28%[38.3 µM]	-2%	?	?	?
N#Cc1c(NC(=O)CCC(=O)O)sc2c1CCCCC2	35µM*	-1	11%	-25	0%	16µM*	-6%	10%	-18%	-2%	-9%
O=C(Nc1nnc(-c2ccncc2)o1)c1cccc(N2C(=O)CCC2=O)c1	1%	-1	3%[11.5 µM]	-8	3%	20µM*	-7%[10.4 µM]	-15%	7%	8%	9%
c1ccc2[nH]c(CCCCc3nc4ccccc4[nH]3)nc2c1	5%	4	-7%	12	13%	-4%	.	.	.	.	.
CCc1cc(-c2n[nH]c(=S)n2N)n(C)n1	-11%	-3	-3%	-12	12%	10µM*	?	0%	1%	1%	8%
CCCCNC(=O)Oc1c(Br)cc2sc(=O)oc2c1Br	.	2	6%	-14	.	16µM*	-15%	11%	-5%	1%	-15%
COCCOC(=O)c1c(N)n(Cc2ccco2)c2nc3ccccc3nc12	-2%	-3	2%	-11	-3%	7.1µM*	-5%[38.3 µM]	7%	-11%	-6%	-9%
Cc1cnc(C(=O)Nc2ccc(S(=O)(=O)N(C(C)C)C(C)C)cc2)cn1	-10%	2	8%	.	0%	-9%	.	.	.	.	.
COc1ccc2cc3cc(C(=O)NCCN4CCN(Cc5ccccc5)CC4)oc3nc2c1	2%	-4	2%	-10	6%	-19%	.	.	.	.	.
CC(=O)NC(c1cccc(F)c1)c1nc(-c2ccoc2)cs1 (configuration not stated)	-7%	.	.	.	-10%	.	.	.	.	.	.
Cc1cnc(C(=O)OC(C(=O)c2c[nH]c3ccccc23)c2ccccc2)cn1 (configuration not stated)	-4%	.	.	.	-4%	.	.	.	.	.	.
CNC(=O)Oc1ccc2c(c1)[C@]1(C)CCN(C)C1N2C (some centres not stated)	-6%	.	.	.	11%	.	.	.	.	.	.
O=c1cc2c(=O)oc3cc(O)c(O)oc3c2c(O)c1O	-18%	-3	-18%	-6	-3%	2.8µM*	15%[10.4 µM]	21%	-27%	?	-18%
N#Cc1ccccc1NC(=O)COC(=O)c1ccc(F)cc1F	0%	-1	-4%	-10	-3%	.	.	.	.	.	.
SMILES	TbPYK inhibitor	Cycloheximide cs	LmPK inh	Shiga inhibitor	RE007 growth inh	Giardia FBPA inh-1	Giardia growth	Mammalian tox	Giardia FBPA inh-2	Rabbit FBPA inh	GAPDH counter
CCC(Sc1nc2ncccc2[nH]1)C(=O)NCCc1ccccc1 (configuration not stated)	-3%	-2	-9%	6	5%	2.2µM*	4%[10.4 µM]	0%	4%	13%	-6%
NC1=NC2(CCCCC2)n2c(nc3ccccc32)N1	1%	10	-13%	-3	-2%	?	.	.	.	.	.
COc1ccccc1CNCCCCCCNCCCCCCCCNCCCCCCNCc1ccccc1OC	.	.	.	.	.	3%	.	.	.	.	.
CN1CCN(C(=S)NC(=O)c2ccc(Br)cc2)CC1	-22%	13*	?	36*	10%	18µM*	-6%	-3%	9%	-1%	9%
COc1cc(CNC(C)(C)CO)ccc1OCC(=O)NC(C)(C)C	-4%	-1	1%	19	9%	2%	.	.	.	.	.
COc1cc(-c2nnc(-c3cc(OC)c(OC)c(OC)c3)o2)cc(OC)c1OC	-7%	-3	-1%	21	-9%	2%	.	.	.	.	.
O=C(N/N=C/c1c(O)n(-c2ccccc2)c(=S)[nH]c1=O)c1ccccc1	-19%	40*	-2%	60*	-3%	-16%	4%[38.3 µM]	1%	?	-17%	?
COc1ccc(-n2c(=S)[nH]c3[nH]ncc3c2=O)cc1	?	-2	-13%	18	5%	18µM*	-11%[10.4 µM]	7%	1%	3%	10%
